Assay results taken from PubChem BioAssay.
Unmarked numbers belong to inactive results. Activity calls are given as the source filed them.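 Rule for the calls: active = thallium flux through the channel raised or lowered by more than 3 SD from vehicle-only wells, actives on both sides; inactive = the rest.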

Legend:
Assay in all cases: BK channel mutant inhibitors and activators – cell-based, U2OS BacMam, thallium flux, beta subunits, selectivity assay, profiling panel (AID 1259406);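 note: initial slope of Thallos dye fluorescence rise after thallium is added; log ratio against the mean of 0.3% DMSO vehicle wells on the same plate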
F380Y = settings: U2OS BacMam BK variants, at 30 µM
F380Y/beta1 = settings: U2OS BacMam BK variants, at 30 µM
F380Y/beta2Delta = settings: U2OS BacMam BK variants, at 30 µM
F380Y/beta4 = settings: U2OS BacMam BK variants, at 30 µM
[1] = target: Calcium-activated potassium channel subunit alpha-1 (Homo sapiens) + Leucine-rich repeat-containing protein 26 (Homo sapiens) (UniProt Q12791+Q2I0M4); settings: U2OS BacMam BK variants, F380Y/Slo1WT/gamma1, at 30 µM
R275C = settings: U2OS BacMam BK variants, at 30 µM
R275C/beta1 = settings: U2OS BacMam BK variants, at 30 µM
R275C/beta2Delta = settings: U2OS BacMam BK variants, at 30 µM
R275C/beta4 = settings: U2OS BacMam BK variants, at 30 µM
R275C/Slo1WT/beta2 = settings: U2OS BacMam BK variants, at 30 µM

Sequence of Calcium-activated potassium channel subunit alpha-1 (Homo sapiens) + Leucine-rich repeat-containing protein 26 (Homo sapiens) (Q2I0M4 whole entry, looked up, one chain of several): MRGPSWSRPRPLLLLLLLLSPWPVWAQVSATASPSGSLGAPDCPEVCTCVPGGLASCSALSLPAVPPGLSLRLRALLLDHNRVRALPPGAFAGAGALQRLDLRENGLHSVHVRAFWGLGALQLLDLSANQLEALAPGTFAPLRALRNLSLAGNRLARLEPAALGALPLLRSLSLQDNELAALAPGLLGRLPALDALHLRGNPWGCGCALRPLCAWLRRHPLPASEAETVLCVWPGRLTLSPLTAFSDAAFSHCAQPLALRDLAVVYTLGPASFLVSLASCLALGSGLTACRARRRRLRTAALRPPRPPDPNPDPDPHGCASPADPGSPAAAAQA

Compound | log fold change Tl+ flux (F380Y) | log fold change Tl+ flux (F380Y/beta1) | log fold change Tl+ flux (F380Y/beta2Delta) | log fold change Tl+ flux (F380Y/beta4) | log fold change Tl+ flux [1] | log fold change Tl+ flux (R275C) | log fold change Tl+ flux (R275C/beta1) | log fold change Tl+ flux (R275C/beta2Delta) | log fold change Tl+ flux (R275C/beta4) | log fold change Tl+ flux (R275C/Slo1WT/beta2)
CCOC(=O)CCSC1=NC(c2cccs2)C(C(=O)OCC)=C(C)N1 (stereo not given) | -0.00248 | -0.0154 | -0.0693 | -0.0516 | -0.0633 | -0.0523 | -0.0288 | -0.0824 | -0.0154 | -0.0325
N#Cc1ccc(NCCc2ccccn2)c([N+](=O)[O-])c1 | 0.00452 | -0.0335 | -0.0123 | -0.0514 | -0.00295 | -0.00307 | -0.0352 | -0.049 | 0.0115 | 0.0168
CCCCCc1c(C)nc(-c2ccccn2)[nH]c1=O | -0.0547 | -0.0236 | -0.0415 | -0.0388 | -0.0142 | 0.00744 | 0.00404 | 0.0392 | 0.0188 | -0.0181
COc1cc(CCC(C)NC(=O)c2ccc(C)cc2)ccc1OC(=O)c1ccc(C)cc1 (stereo not given) | -0.0917 | -0.0646 | -0.0421 | -0.23 (active) | -0.115 (active) | -0.0349 | -0.0935 | -0.0312 | -0.0233 | 0.00819
O=C(NNc1c(Cl)cccc1Cl)c1csc(Cc2c(Cl)cccc2Cl)n1 | 0.031 | -0.0231 | 0.0346 | -0.048 | -0.0234 | 0.0148 | -0.0344 | 0.00139 | -0.00534 | 0.0322
CC1(C)CCc2cc(C=NNC(=O)c3cccc(Cl)c3Cl)ccc2O1 | -0.00742 | 0.0223 | -0.00817 | 0.0599 | 0.0181 | -0.00408 | 0.0163 | -0.000312 | -0.0646 | 0.00986
Oc1c(Cl)c(Cl)c(Cl)c2ccccc12 | 0.503 (active) | 0.627 (active) | 0.473 (active) | 0.484 (active) | 0.395 (active) | 0.519 (active) | 0.527 (active) | 0.304 (active) | 0.702 (active) | 0.141 (active)
Cc1c(O)nc2ccccn2c1=O | 0.0365 | -0.00065 | 0.0329 | 0.00904 | 0.0423 | -0.0111 | 0.0248 | 0.00886 | 0.0309 | 0.0209
O=C(Nc1ccc(-n2ccc(C(F)(F)F)n2)cc1)C1=Cc2cc(Cl)ccc2OC1 | 0.0274 | -0.019 | 0.0253 | -0.0159 | -0.106 | -0.0271 | -0.0315 | 0.035 | -0.0139 | -0.0341
Cc1nn(Cc2nnn(CC(=O)NN=Cc3ccc(Cl)cc3)n2)c(C)c1Br | 0.0697 | 0.0216 | 0.00259 | -0.0438 | 0.0569 | 0.0224 | -0.0427 | -0.045 | 0.011 | 0.0426
Cc1noc(C=Cc2sccc2C2OCCO2)c1[N+](=O)[O-] | 0.00373 | 0.00792 | -0.0403 | -0.0687 | -0.0936 | 0.00445 | -0.0604 | -0.0701 | -0.00776 | -0.000775
Cn1c(Sc2cnc(=S)[nH]c2-c2ccc(Cl)cc2)nnc1C(F)(F)F | 0.000803 | 0.0224 | 0.000625 | -0.0336 | 0.0434 | -0.0138 | -0.00364 | -0.0183 | 0.0272 | 0.0806
CSC(=S)NNC(=O)c1ccc(C(F)(F)F)cc1 | 0.0858 | 0.233 (active) | 0.0998 | 0.29 (active) | 0.1 | 0.134 (active) | 0.158 (active) | 0.0788 | 0.305 (active) | 0.232 (active)
CC(=O)CSc1nc(SCC(C)=O)c2cnc(N3CCCC3)nc2n1 | -0.0105 | -0.0297 | -0.00118 | -0.00484 | 0.0577 | -0.0104 | -0.000725 | -0.0224 | -0.00829 | 0.0731
O=C1c2cc(S(=O)(=O)O)ccc2CCC1S(=O)(=O)O (stereo not given) | 0.0577 | 0.132 (active) | 0.167 (active) | 0.0447 | -0.0209 | 0.0448 | 0.0433 | 0.151 (active) | 0.0299 | -0.0389
N#CC(CCC(=O)O)(CCC(=O)O)S(=O)(=O)c1ccccc1 | 0.0317 | 0.000152 | -0.0465 | -0.00447 | 0.0235 | 0.0374 | 0.0216 | 0.0211 | -0.014 | 0.0459
Cn1c(C(=O)O)ccc1S(=O)(=O)N(Cc1ccccc1)Cc1ccccc1 | 0.0347 | 0.205 (active) | 0.0498 | 0.139 (active) | 0.000486 | 0.00591 | 0.0906 | 0.0893 (active) | 0.11 (active) | 0.0146
Cn1c(SCCS(=O)(=O)c2ccc(OC(F)(F)F)cc2)nnc1C(F)(F)F | -0.047 | -0.00843 | -0.0119 | 0.00857 | -0.00452 | 0.0189 | -0.0256 | -0.0306 | -0.0219 | -0.0104
O=C(Cn1nnc(N2CCCC2)n1)NN=Cc1ccc(Cl)cc1 | -0.0338 | -0.0165 | -0.0415 | 0.0509 | -0.0411 | 0.0738 | 0.012 | -0.0395 | 0.0185 | -0.00152
CCOC(=O)C1CCC(C(=O)OCC)N1C(=O)Nc1ccc(Cl)cc1 (stereo not given) | 0.046 | 0.00842 | 0.0313 | -0.0525 | -0.0039 | 0.0639 | 0.0271 | 0.0385 | 0.0217 | -0.00903
COC(=O)CC1(C(=O)OC)Oc2ccc(Br)cc2C(=O)N1c1cccc(Cl)c1Cl (stereo not given) | -0.195 (active) | 0.188 (active) | -0.0998 | -0.677 (active) | -0.246 (active) | -0.108 (active) | 0.102 | 0.0176 | -0.204 (active) | -0.0135
Cc1cc2c(NC(=O)c3ccccc3C(=O)O)cccc2nn1 | -0.0132 | 0.714 (active) | -0.0393 | 0.0303 | 0.0158 | 0.0158 | -0.0051 | -0.00027 | -0.0138 | -0.00217
Cc1ccc(S(=O)(=O)N2Cc3ccccc3C(C)CC23CCCCC3)cc1 (stereo not given) | -0.0732 | -0.033 | -0.0539 | -0.175 (active) | -0.0898 | -0.0799 (active) | -0.119 (active) | -0.0411 | -0.0534 | 0.009
CS(=O)(=O)C(C#N)=NNc1ccc(OC(F)(F)F)cc1 | 0.0798 | 0.148 (active) | 0.0975 | 0.0278 | 0.0802 | 0.0522 | 0.0751 | 0.119 (active) | 0.0407 | -0.0347
CC12CCC(c3c1nn(-c1ccccc1)c3C(F)(F)F)C2(C)C (stereo not given) | 0.0382 | 0.00752 | 0.00374 | 0.00603 | 0.00466 | 0.00439 | -0.0295 | 0.0124 | -0.0271 | -0.0353
COCc1cc(=O)[nH]c(SCC(=O)c2ccc(-c3ccccc3)cc2)n1 | 0.0542 | 0.0105 | 0.0138 | -0.000638 | 0.0335 | 0.0131 | -0.0427 | 0.032 | 0.0252 | -0.000518
